This is a sample that favours compounds with a hit; in the whole collection about 6.5% have one here.
PMK inhibit: S. pneumoniae PMK inhibitors, primary screen, biochemical, mevalonate pathway, pilot trial included; 0.49% of 65,000 active; purified PMK, PK/LDH-coupled NADH absorbance 340 nm; inhibition, % at 10 µM; AID 539, 2006; phosphomevalonate kinase (Streptococcus pneumoniae D39);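 active = top-ranked compounds by inhibition in the single 10 µM screen, taking a fixed number of the strongest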
DPM-DC inhibit: S. pneumoniae DPM-DC inhibitors, primary screen, biochemical, PK/LDH-coupled NADH fluorescence. diphosphomevalonate decarboxylase (Streptococcus pneumoniae D39). purified DPM-DC. calls only at 10 µM. 0.49% of 65,000 active. AID 556, 2006;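 active = the 320 compounds with the highest percent inhibition in the single-dose primary screen, excluding strongly autofluorescent ones, cut at about 32% in these data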;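 also: kinetic rate of NADH fluorescence loss reporting ADP formed by the decarboxylase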
MK inhibit: S. pneumoniae MK inhibitors, primary screen, biochemical, PK/LDH-coupled NADH absorbance. AID 555, 2006. inhibition, % at 10 µM. 0.48% of 65,000 active. purified MK, PK/LDH-coupled NADH absorbance 340 nm. mevalonate kinase [Streptococcus pneumoniae D39];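 active = ranked among the strongest by inhibition in the single 10 µM screen, a fixed top-ranked set picked for dose follow-up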
Abs 340nm: compound light absorbance at 340 nm, profiling panel, artefact control, biochemical, MLSMR library, data from PS, PMK, MK assays; fold change at 10 µM; compound absorbance at 340 nm, fold over control; AID 708, 2007; 65,000 tested, under 10 active;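 active = at 10 µM dose, initial 340 nm absorbance at least 2 fold that of control wells; inactive = change under 2 fold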;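 also: initial absorbance extrapolated from kinetic A340 decline of NADH oxidation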
NADH enzymes: inhibitors of PK/LDH coupling enzymes, profiling panel, artefact control, biochemical, MLSMR library | IC50, µM (series often up to 10 µM) | 0.02% of 65,000 active | AID 774, 2007 | coupled PK/LDH NADH assays, four targets;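 active = single-dose screening hits from any of four coupled enzyme assays that gave an IC50 when retested across doses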;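 also: the DPM-DC format reads NADH fluorescence rather than 340 nm absorbance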
Autofluor 339: intrinsic fluorescence of library compounds, ex339/em460 – biochemical, MLSMR library, data from DPM-DC assay, artefact control, profiling panel | fluorescence fold increase at 10 µM | compound autofluorescence, ex339/em460 nm, NADH buffer; active compounds read high; 1 = no-compound wells, NADH background | 5.5% of 65,000 active;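 active = at 10 µM, mean starting fluorescence two-fold or more over control wells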;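 also: signal is the first read of a kinetic run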
A number is an active result; – = inactive; · = not tested or not shown; + = active, no number; [ ] = dose if it differs, or a comment.

SMILES | PMK inhibit | DPM-DC inhibit | MK inhibit | Abs 340nm | NADH enzymes | Autofluor 339
Cc1ccc(C2C3CN(C(C)C)CC=C3C(C#N)=C(N)C2(C#N)C#N)cc1 (configuration not stated) | – | +[fluoresces] | – | – | – | 2.3
CC(NC(=O)OC(C)(C)C)C(=O)Oc1ccc2ccc(=O)oc2c1 (configuration not stated) | – | · | – | – | – | 2.3
COc1ccc(CCn2c(-c3ccco3)nc3nc4ccccc4nc32)cc1 | – | – | – | – | – | –
CCOC(=O)C1CCCN(C(=O)c2ccc(OCC)cc2)C1 (configuration not stated) | – | – | – | – | – | –
Cc1cc(=O)oc2c(CN3CCCCC3)c(O)c(Cl)cc12 | – | · | – | – | – | 2.39
CCCCC(=O)Nc1nn(CCC)c2nc3ccccc3cc12 | – | – | – | – | – | –
Oc1ccc(-c2nc3ccccn3c2NCc2ccc3c(c2)OCO3)cc1 | – | · | – | – | – | 3.71
CSc1nnc(-c2ccc(O)cc2)n1C | – | – | – | – | – | –
CC1CCN(Cc2nc3c(c(=O)n(C)c(=O)n3C)n2CCCc2ccccc2)CC1 | – | – | – | – | – | –
CCOC(=O)C1CCN(c2ncnc3c2[nH]c2cccc(OC)c23)CC1 | – | · | – | – | – | 3.7
Cc1ccc(S(=O)(=O)c2c(N)n(Cc3ccco3)c3nc4ccccc4nc23)cc1 | – | · | – | – | – | 2.24
Cc1onc(-c2c(F)cccc2Cl)c1C(=O)OCC(=O)Nc1c(C)n(C)n(-c2ccccc2)c1=O | – | – | – | – | – | –
O=c1oc(-c2cccs2)nc2c1cnn2-c1ccccc1 | – | · | – | – | – | 2.2
CCCn1c(=NC(=O)c2ccc3c(c2)OCO3)c(C#N)cc2c(=O)n3cccc(C)c3nc21 | – | – | – | – | – | –
O=C(NC1CCCCC1)c1ccc(CNc2ccccc2)o1 | – | – | – | – | – | –
N#Cc1nc(Cc2ccccc2)oc1N1CCC(Cc2ccccc2)CC1 | – | – | – | – | – | –
Cc1c(NC(=O)CN2c3cccc4cccc(c34)S2(=O)=O)c(=O)n(-c2ccccc2)n1C | – | +[may fluoresce] | – | – | – | 2.52
CCN(Cc1cc2ccccc2[nH]c1=O)C(=O)C1CCCCC1 | – | – | – | – | – | –
CNc1nnc(-c2ccncc2)s1 | – | · | – | – | – | 4.35
O=C(CCN1C(=O)c2ccccc2C1=O)NC1=NCCS1 | 51.0 | – | – | – | – | –
CC(C)(C)NC(=O)CN(C(=O)C1(C)CC(=O)N=C2C=CC=CN21)C1CCCC1 (configuration not stated) | – | · | – | – | – | 3.8
CCN1CCN(C(=O)c2cc3cc4cc(OC)ccc4nc3s2)CC1 | – | – | – | – | – | 2.8
COc1ccc(C2C3=C(CC(C)(C)CC3=O)N(CCN3CCOCC3)C3=C2C(=O)CC(C)(C)C3)cc1 | – | – | – | – | – | 3.4
COc1ccc(S(N)(=O)=O)cc1C(=O)NCC1(N2CCCCC2)CCCCC1 | – | – | – | – | – | –
c1ccn2c(c1)nc1c2nc2ccccn21 | – | · | – | – | – | 3.8
SMILES | PMK inhibit | DPM-DC inhibit | MK inhibit | Abs 340nm | NADH enzymes | Autofluor 339
COc1ccccc1-c1nnc(NC(=O)c2ccc(S(=O)(=O)N(C)Cc3ccccc3)cc2)o1 | – | · | – | – | – | 3
CCOc1cc(CNCC2CCCO2)cc(Br)c1OCC(N)=O (configuration not stated) | – | – | – | – | – | –
O=c1c2ccccc2nc2n1CC/C2=C/N1CCN(c2cccc(C(F)(F)F)c2)CC1 | – | – | – | – | – | –
NC(=O)c1nn(-c2ccccc2)nc1NC(=O)CN1CCCCC1 | – | – | – | – | – | –
CCOC(=O)N1CCN(C(=O)c2ccc3c(=O)n(CCc4ccccc4)c(=O)[nH]c3c2)CC1 | – | – | – | – | – | –
COc1ccccc1Oc1coc2c(CN3CCN(C)CC3)c(O)ccc2c1=O | – | · | – | – | – | 3
CCC(=O)N(Cc1ccco1)c1nc(-c2cc(OC)ccc2OC)cs1 | – | – | – | – | – | –
Cc1nc2ccc(NC(=O)NCc3ccco3)cc2s1 | – | – | – | – | – | –
COc1cccc2[nH]c3c(N4CCCCC4)ncnc3c12 | – | · | – | – | – | 3.7
CCN(CC)C(=O)NC1CC2CCCC(C1)N2Cc1ccccc1 (configuration not stated) | 27.0 | – | – | – | – | –
CCSc1nc(-c2ccc(OC)cc2)ccc1C#N | – | – | – | – | – | 2
COC(=O)c1ccc(C(=O)OC)c(NC(=O)c2cnc3n(c2=O)CCS3)c1 | – | – | – | – | – | 2.4
CC(C)c1[nH]nc2c1C(Cc1ccccc1)C(C#N)=C(N)O2 (configuration not stated) | – | – | – | – | – | –
COc1ccc2[nH]c(=O)c(CN(Cc3cccnc3)C(=O)Nc3ccccc3)cc2c1 | – | – | – | – | – | 2.51
O=C(NCc1ccccn1)c1cc(-n2cnnc2)ccc1Cl | – | – | – | – | – | –
CCOC(=O)N1CCN(C(=O)c2ccc(N3C(=O)c4ccccc4C3=O)cc2)CC1 | – | – | – | – | – | –
CCOC(=O)N1CCN(C(=O)c2ccc3c(c2)N(CC)CCS3)CC1 | – | · | – | – | – | 2.04
O=C(O)c1cc(NCc2c(F)cccc2Cl)ccc1N1CCOCC1 | – | – | – | – | – | –
O=C(N1CCOCC1)C(F)(F)C(=O)N1CCOCC1 | – | – | – | – | – | –
Cc1cccc(N2C(=O)c3cccc4c(N(C)CCO)ccc(c34)C2=O)c1 | – | · | – | – | – | 2.1
COc1ccccc1NC(=O)Nn1cnnc1 | – | – | – | – | – | –
COc1ccc(Cc2nnc3n2N=C(c2cc4ccccc4o2)CS3)cc1OC | – | – | – | – | – | –
O=C(NCCc1ccccc1)C1CCCN1C(=O)Nc1ccc(F)cc1 (configuration not stated) | – | – | – | – | – | –
CC1(C)CC(=O)C(CCC(=O)c2ccccc2)C(C)(C)N1 (configuration not stated) | – | – | – | – | – | –
CCCC(=O)Nc1nc2ccc(OCC)cc2s1 | – | – | – | – | – | –
COc1ccc(NC(=O)Nc2cc(C)ccc2OC(F)F)c(OC)c1 | – | – | – | – | – | –
CCOC(=O)CSc1n[nH]c(-c2ccco2)n1 | – | – | – | – | – | –
CC(C)C(=O)Nc1c2c(nc3ccccc13)N(C)CC2 | – | · | – | – | – | 2.2
CCOC(=O)N1CCN(C(=O)c2cn(C)c(=O)c3c2c2ccccc2n3C)CC1 | – | – | – | – | – | 3.5
